Data published in PubChem BioAssay (EPA / NIEHS).
Results filed as inconclusive are left out. Calls of active or inactive are those of the source. How the source made its calls: active means hit-call score of the fitted dose curve at least 0.9, where 1 is the maximum; inconclusive means response in the unintended direction; inactive means score below 0.9.

Legend:
[1] = biological target: Estrogen receptor (Homo sapiens) (UniProt P03372); assay: OT_ER_ERaERa_1440: Odyssey Thera (OT) 24-hour HEK293T Protein-Complementation Assay for Estrogen Receptor-alpha/-alpha Homodimer (AID 2283349);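 further: hits raise fluorescence above DMSO for agonists and antagonists alike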
Method in brief: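 Stably transfected HEK293T; ERα LBD homodimer PCA. 24 h dosing, fluorescence intensity read, gain-of-signal vs DMSO.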

[2] = biological target: Estrogen receptor (Homo sapiens) (UniProt P03372); assay: OT_ER_ERaERa_0480: Odyssey Thera (OT) 8-hour HEK293T Protein-Complementation Assay for Estrogen Receptor-alpha/-alpha Homodimer (AID 2283351);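 further: rise in fluorescence from reassembled reporter fragments on ERα LBD homodimer in nucleus or whole cell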
Method in brief: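 Measures ERα LBD (aa 310-547) homodimer complementation in stably transfected HEK293T at 8 h post-dose, with fluorescence intensity quantified on a laser scanning cytometer relative to DMSO controls.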

[3] = biological target: T1, Estrogen receptor (Homo sapiens) + Estrogen receptor beta (Homo sapiens) (UniProt P03372+Q92731); assay: OT_ER_ERaERb_0480: Odyssey Thera (OT) 8-hour HEK293T Protein-Complementation Assay for Estrogen Receptor-alpha/-beta Heterodimer (AID 2283352)
Method in brief: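 Human HEK293T cells were treated for 8 hours and receptor heterodimerisation was detected through reconstitution of a fluorescent reporter split between ER-alpha and ER-beta ligand-binding domains. Activity was analysed as gain of signal against DMSO.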

[4] = biological target: T1, Estrogen receptor (Homo sapiens) + Estrogen receptor beta (Homo sapiens); assay: OT_ER_ERaERb_1440: Odyssey Thera (OT) 24-hour HEK293T Protein-Complementation Assay for Estrogen Receptor-alpha/-beta Homodimer (AID 2283356);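 further: heteromer of ER alpha and ER beta binding domains; hits raise reporter fluorescence and both agonists and antagonists give an increase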
Method in brief: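 24 h exposure; HEK293T PCA cells with ERα/ERβ LBD fragments; signal rise in nuclear or whole-cell fluorescence over vehicle.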

[5] = biological target: Estrogen receptor beta (Homo sapiens) (UniProt Q92731); assay: OT_ER_ERbERb_0480: Odyssey Thera (OT) 8-hour HEK293T Protein-Complementation Assay for Estrogen Receptor-beta/-beta Homodimer (AID 2283357);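 further: active means signal gain over DMSO baseline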
Method in brief: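 Fluorescence gain from complemented reporter fragments on ER-beta LBD homodimer in HEK293T was quantified against DMSO controls after 8 h treatment, fixation in 4% formaldehyde and Draq5 staining.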

[6] = biological target: Estrogen receptor (Homo sapiens) (UniProt P03372); assay: NVS_NR_hER: NovaScreen (NVS) Nuclear Receptor Binding Assay for human Estrogen Receptor (ER) (AID 2283348)
Method in brief: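 Radiodetection of ligand displacement in a lysate-based, cell-free format using MCF7 extracts, read at 18 hours. Duplicate 25 uM primary testing, then concentration series for actives.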

[7] = biological target: Nuclear receptor subfamily 1 group I member 2 (Homo sapiens) (UniProt O75469); assay: NVS_NR_hPXR: NovaScreen (NVS) Nuclear Receptor Binding Assay for human Pregnane X Receptor (PXR) (AID 2283365);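 further: a drop in FRET signal versus DMSO baseline means the compound binds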
Method in brief: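 Read-out: TR-FRET, human PXR, 2 h post-dosing, cell-free. Loss of signal vs DMSO taken as binding activity; 25 uM primary, concentration series secondary.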

[8] = biological target: Androgen Receptor/SRC-1 Co-activator, AR (gene 367) (UniProt P10275); assay: OT_AR_ARSRC1_0480: Odyssey Thera (OT) 8-hour HEK293T Protein-Complementation Assay for Androgen Receptor/SRC-1 Co-activator (AID 2283354);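 further: hits raise the complementation signal above DMSO so AC50 marks enhancers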
Method in brief: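 After 8 h dosing, stably expressing HEK293T cells with split-Venus AR/SRC-1 fusions were imaged (488, 635nm). The 488nm N/C ratio per image gave the endpoint, analysed in the positive direction against DMSO.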

[9] = biological target: Retinoic acid receptor alpha (Homo sapiens) (UniProt P10276); assay: NVS_NR_hRARa_Agonist: NovaScreen (NVS) Nuclear Receptor Binding Assay for human Retinoic Acid Alpha Receptor Agonism (RAR) (AID 2283361)
Method in brief: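 Compounds screened at 25 uM, duplicate, then in concentration series if active. Detection: TR-FRET gain of signal versus DMSO after 2 h with cell-free extracted RARα.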

[10] = biological target: human Thyroid Receptor Alpha (TRa), THRA (gene 7067) (UniProt P10827); assay: NVS_NR_hTRa_Antagonist: NovaScreen (NVS) Nuclear Receptor Binding Assay for human Thyroid Receptor Alpha Antagonism (TRa) (AID 2283362);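 further: activity is loss of signal relative to DMSO baseline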
Method in brief: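 In this biochemical format, receptor protein is dosed with chemical and read after 1 hour via AlphaLISA. Decreases from the DMSO baseline indicate antagonist activity; screening used 25 uM in duplicate before concentration-response confirmation.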

[11] = biological target: Glucocorticoid receptor (Homo sapiens) (UniProt P04150); assay: NVS_NR_hGR: NovaScreen (NVS) Nuclear Receptor Binding Assay for human Glucocorticoid Receptor (GR) (AID 2283363);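 on AC50: activity is loss of specific radioligand binding signal relative to DMSO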
Method in brief: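 Single-readout cell-free binding: radioligand plus extracted receptor, 16-hour dosing, filter radiodetection; 25 uM duplicate primary, concentration series secondary.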

[12] = biological target: rat Androgen Receptor (AR), Ar (gene 24208) (UniProt P15207); assay: NVS_NR_rAR: NovaScreen (NVS) Nuclear Receptor Binding Assay for rat Androgen Receptor (AR) (AID 2283366)
Method in brief: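 Actives from a duplicate single-concentration (25 uM) primary run went on to concentration series. Displacement of radioligand was counted by filtration and scintillation, 18 h post-dose, using prostate extracts from testosterone-pretreated rats, with DMSO as baseline.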

[13] = biological target: human Peroxisome Proliferator-activated Receptor alpha (PPARa), PPARA (gene 5465) (UniProt Q07869); assay: NVS_NR_hPPARa: NovaScreen (NVS) Nuclear Receptor Binding Assay for human Peroxisome Proliferator-activated Receptor alpha (PPARa) (AID 2283359);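 further: activity means loss of TR-FRET signal versus DMSO baseline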
Method in brief: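 One-hour incubation, cell-free extracted protein, TR-FRET binding readout; signal loss vs DMSO scored. Screen: 25 uM duplicates, confirmatory dose series for actives.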

[14] = system: guinea pig Dopamine Transporter (DAT), gene 100714898; assay: NVS_TR_gDAT: NovaScreen (NVS) Transporter Assay for guinea pig Dopamine Transporter (DAT) (AID 2283369);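 further: active compounds lower bound radioligand signal relative to DMSO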
Method in brief: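 Primary pass: duplicate wells at 25 uM, threshold e.g. 30% inhibition. Follow-up: singleton concentration-response, highest 50 uM. Radioligand binding on guinea pig striatal membranes, 2 h, filtration scintillation detection.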

[15] = biological target: human Dopamine Transporter (DAT), SLC6A3 (gene 6531) (UniProt Q01959); assay: NVS_TR_hDAT: NovaScreen (NVS) Transporter Assay for human Dopamine Transporter (DAT) (AID 2283374);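 further: activity means loss of bound radioligand signal relative to DMSO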
Method in brief: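 Extracted human SLC6A3 protein incubated 1 h with radioligand and test chemical; bound fraction separated on filters and counted. Single 25 uM duplicate screen preceded concentration-response follow-up; positive and negative controls on every plate.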

[16] = biological target: Retinoic acid receptor alpha (Homo sapiens) (UniProt P10276); assay: NVS_NR_hRAR_Antagonist: NovaScreen (NVS) Nuclear Receptor Binding Assay for human Retinoic Acid Alpha Receptor Antagonism (RAR) (AID 2283358)
Method in brief: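 Chemicals were first tested in duplicate at 25 uM, then actives in concentration series, in a cell-free TR-FRET antagonist binding format. Measurements were taken 2 hours after dosing and loss of signal was evaluated against DMSO controls.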

[17] = biological target: guinea pig Sigma Receptor, Non-selective Binding, SIGMAR1 (gene 100135589) (UniProt Q60492); assay: NVS_OR_gSIGMA_NonSelective: NovaScreen (NVS) Nuclear Receptor Binding Assay for guinea pig Sigma Receptor, Non-selective Binding (AID 2283367)
Method in brief: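 Test chemicals were screened in duplicate at 25 uM, then in concentration series if active, against radioligand binding to guinea pig brain membranes; filtration and scintillation counting at 1 h measured remaining bound ligand.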

Measured: AC50

Chain of Estrogen receptor beta (Homo sapiens) (Q92731 whole entry, looked up, the tested form may be a part): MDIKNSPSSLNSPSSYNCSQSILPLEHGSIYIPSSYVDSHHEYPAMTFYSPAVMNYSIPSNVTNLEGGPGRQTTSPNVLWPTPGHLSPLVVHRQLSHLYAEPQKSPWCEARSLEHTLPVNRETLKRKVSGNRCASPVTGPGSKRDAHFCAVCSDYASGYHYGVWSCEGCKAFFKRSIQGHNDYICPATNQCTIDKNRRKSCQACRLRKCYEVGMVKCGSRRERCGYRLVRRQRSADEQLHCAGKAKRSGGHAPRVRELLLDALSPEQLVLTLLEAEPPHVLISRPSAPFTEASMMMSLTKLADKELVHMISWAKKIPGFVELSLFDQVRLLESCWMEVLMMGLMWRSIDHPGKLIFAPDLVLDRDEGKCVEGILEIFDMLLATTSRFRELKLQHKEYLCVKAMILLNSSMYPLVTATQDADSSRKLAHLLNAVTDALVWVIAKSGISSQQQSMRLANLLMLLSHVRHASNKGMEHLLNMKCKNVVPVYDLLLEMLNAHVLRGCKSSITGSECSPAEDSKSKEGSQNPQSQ
Chain of Androgen Receptor/SRC-1 Co-activator, AR (gene 367) (P10275 whole entry, looked up, the tested form may be a part): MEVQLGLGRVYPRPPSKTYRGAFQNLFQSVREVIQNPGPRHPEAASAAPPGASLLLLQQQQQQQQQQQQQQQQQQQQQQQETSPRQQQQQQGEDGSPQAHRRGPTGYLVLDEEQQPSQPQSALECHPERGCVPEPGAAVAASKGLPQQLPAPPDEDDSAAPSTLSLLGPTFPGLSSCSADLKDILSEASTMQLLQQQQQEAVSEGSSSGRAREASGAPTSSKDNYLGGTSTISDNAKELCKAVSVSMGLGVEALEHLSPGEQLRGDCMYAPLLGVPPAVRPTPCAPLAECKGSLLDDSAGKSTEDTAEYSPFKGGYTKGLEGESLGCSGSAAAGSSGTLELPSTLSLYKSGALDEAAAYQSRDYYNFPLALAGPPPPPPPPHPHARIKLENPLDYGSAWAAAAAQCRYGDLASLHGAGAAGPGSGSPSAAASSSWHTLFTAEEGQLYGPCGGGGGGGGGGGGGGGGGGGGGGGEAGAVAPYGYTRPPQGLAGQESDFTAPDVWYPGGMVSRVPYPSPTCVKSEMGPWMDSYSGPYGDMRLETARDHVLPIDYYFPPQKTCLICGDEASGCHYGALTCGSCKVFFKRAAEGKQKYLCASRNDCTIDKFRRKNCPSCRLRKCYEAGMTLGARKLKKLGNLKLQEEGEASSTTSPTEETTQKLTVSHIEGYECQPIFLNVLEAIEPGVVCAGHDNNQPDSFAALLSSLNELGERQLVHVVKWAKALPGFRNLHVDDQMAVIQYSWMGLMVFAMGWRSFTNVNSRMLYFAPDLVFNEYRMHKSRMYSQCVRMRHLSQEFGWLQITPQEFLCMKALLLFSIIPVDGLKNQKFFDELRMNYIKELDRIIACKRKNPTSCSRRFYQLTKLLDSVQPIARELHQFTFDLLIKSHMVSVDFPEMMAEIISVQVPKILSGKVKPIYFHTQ
T1 sequence (P03372 whole entry, looked up, the tested form may be a part): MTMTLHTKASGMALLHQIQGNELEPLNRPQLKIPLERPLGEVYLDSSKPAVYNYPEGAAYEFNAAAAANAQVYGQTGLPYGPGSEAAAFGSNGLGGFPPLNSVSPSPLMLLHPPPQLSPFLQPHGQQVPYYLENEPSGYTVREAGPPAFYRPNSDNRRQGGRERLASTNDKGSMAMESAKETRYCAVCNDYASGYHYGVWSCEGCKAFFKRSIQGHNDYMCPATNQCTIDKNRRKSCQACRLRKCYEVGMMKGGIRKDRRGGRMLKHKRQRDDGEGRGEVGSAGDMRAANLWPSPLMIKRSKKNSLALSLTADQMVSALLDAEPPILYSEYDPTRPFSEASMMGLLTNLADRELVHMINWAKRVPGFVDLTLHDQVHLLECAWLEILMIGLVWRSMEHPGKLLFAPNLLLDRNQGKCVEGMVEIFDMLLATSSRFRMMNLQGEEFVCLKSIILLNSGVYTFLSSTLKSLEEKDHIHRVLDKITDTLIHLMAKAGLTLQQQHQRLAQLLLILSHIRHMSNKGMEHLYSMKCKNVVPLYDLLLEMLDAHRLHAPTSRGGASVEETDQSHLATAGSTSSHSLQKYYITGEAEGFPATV
T1 sequence (Q92731 whole entry, looked up, the tested form may be a part): as the sequence (Q92731 whole entry, looked up, the tested form may be a part) above
Chain of Estrogen receptor (Homo sapiens) (P03372 whole entry, looked up, the tested form may be a part): as the sequence (P03372 whole entry, looked up, the tested form may be a part) above
Chain of Retinoic acid receptor alpha (Homo sapiens) (P10276 whole entry, looked up): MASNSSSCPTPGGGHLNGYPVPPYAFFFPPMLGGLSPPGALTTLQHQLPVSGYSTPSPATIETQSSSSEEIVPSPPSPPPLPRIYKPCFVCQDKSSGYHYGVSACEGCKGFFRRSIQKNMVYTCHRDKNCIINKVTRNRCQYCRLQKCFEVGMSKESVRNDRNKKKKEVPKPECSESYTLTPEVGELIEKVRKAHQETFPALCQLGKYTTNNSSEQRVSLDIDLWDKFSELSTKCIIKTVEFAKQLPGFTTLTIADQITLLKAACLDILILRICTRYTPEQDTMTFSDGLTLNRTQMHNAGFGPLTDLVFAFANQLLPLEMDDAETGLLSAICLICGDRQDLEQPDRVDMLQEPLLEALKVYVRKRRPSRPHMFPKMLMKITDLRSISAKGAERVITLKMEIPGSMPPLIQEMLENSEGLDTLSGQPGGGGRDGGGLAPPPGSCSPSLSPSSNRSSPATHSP
Chain of Glucocorticoid receptor (Homo sapiens) (P04150 whole entry, looked up): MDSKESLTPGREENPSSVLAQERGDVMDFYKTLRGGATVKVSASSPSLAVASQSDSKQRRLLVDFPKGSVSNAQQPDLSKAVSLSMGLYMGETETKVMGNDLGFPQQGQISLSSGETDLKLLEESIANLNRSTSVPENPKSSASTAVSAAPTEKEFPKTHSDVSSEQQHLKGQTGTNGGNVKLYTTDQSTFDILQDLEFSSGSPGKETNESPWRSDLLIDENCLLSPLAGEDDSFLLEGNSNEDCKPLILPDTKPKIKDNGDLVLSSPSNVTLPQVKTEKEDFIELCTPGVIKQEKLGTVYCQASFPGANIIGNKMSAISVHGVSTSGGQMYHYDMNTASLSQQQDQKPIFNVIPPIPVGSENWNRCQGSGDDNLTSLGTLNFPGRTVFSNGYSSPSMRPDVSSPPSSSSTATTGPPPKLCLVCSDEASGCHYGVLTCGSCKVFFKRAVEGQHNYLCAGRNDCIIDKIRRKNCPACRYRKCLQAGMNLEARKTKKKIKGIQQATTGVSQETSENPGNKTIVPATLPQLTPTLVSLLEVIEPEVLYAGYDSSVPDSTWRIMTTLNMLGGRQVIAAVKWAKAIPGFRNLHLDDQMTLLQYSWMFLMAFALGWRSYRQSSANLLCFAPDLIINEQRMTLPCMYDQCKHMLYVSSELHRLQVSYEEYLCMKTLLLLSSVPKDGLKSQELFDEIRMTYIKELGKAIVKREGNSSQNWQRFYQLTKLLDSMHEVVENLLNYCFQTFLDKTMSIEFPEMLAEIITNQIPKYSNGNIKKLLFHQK
Chain of human Peroxisome Proliferator-activated Receptor alpha (PPARa), PPARA (gene 5465) (Q07869 whole entry, looked up): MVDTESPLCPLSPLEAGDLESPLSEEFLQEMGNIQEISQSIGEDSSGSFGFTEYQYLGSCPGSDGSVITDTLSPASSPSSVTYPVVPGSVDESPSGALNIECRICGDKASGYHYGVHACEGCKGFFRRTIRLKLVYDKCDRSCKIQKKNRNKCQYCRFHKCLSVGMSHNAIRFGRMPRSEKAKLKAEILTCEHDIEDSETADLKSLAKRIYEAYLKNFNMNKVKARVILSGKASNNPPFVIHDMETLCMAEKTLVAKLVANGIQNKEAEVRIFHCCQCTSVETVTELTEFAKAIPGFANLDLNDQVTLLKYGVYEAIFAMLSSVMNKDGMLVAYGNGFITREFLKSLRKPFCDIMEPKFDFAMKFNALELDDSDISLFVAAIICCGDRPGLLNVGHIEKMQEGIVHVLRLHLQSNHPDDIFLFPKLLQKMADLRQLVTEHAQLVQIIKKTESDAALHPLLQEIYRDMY

CCCCOC(=O)[C@H](C)O
inactive: [1] | [2]

CCCCC(CC)COC(=O)c1ccc(N(C)C)cc1 (stereo unspecified)
inactive: [1] | [2] | [3] | [4] | [5]

CCc1cc(Cc2cc(CC)c(N)c(CC)c2)cc(CC)c1N
active: [6] 0.0643 µM | [4] 12.4 µM
inactive: [1] | [2] | [3] | [5] | [7]

COCCOCCC[Si](C)(O[Si](C)(C)C)O[Si](C)(C)C
active: [1] 76.1 µM | [3] 50 µM | [4] 58.7 µM | [5] 51.5 µM
inactive: [2] | [8] | [7]

O=C(c1ccccc1)c1ccc(O)cc1O
active: [6] 1.42 µM | [1] 22.7 µM | [2] 22.7 µM

CCN=c1cc2oc3cc(NCC)c(C)cc3c(-c3ccccc3C(=O)OCC)c-2cc1C
active: [6] 5.29 µM | [1] 62.3 µM | [2] 12.2 µM | [3] 71.3 µM | [8] 12.5 µM | [5] 55.1 µM | [9] 18.1 µM | [10] 38.3 µM | [11] 9.39 µM | [12] 6.57 µM
inactive: [4]

CCCCCCCCn1sc(Cl)c(Cl)c1=O
active: [6] 0.549 µM
inactive: [1] | [2] | [5]

CCN=C1C=CC(=C(c2ccc(N(CC)CC)cc2)c2ccc(N(CC)CC)cc2)c2ccccc21
inactive: [1] | [2] | [3] | [4] | [5]
active: [6] 13.8 µM | [8] 1.04 µM | [10] 1.15 µM | [11] 0.404 µM | [12] 1.05 µM

OCC1CCCO1 (stereo unspecified)
inactive: [1] | [2] | [3] | [4] | [5]

Cc1ccc([N+](=O)[O-])c(C)c1
inactive: [1] | [2]

CC(C)(C)C(=O)C1C(=O)c2ccccc2C1=O
inactive: [6]

CCOC(OCC)OCC
inactive: [1] | [2] | [3] | [4] | [5] | [7]

CC(C)OC=O
inactive: [1] | [2]

F[Si-2](F)(F)(F)(F)F
inactive: [1] | [2] | [3] | [8] | [4]

CCCCCCCCCCCCCC[P+](CCCC)(CCCC)CCCC
active: [6] 14.3 µM | [8] 12.3 µM | [13] 8.54 µM | [9] 3.23 µM | [7] 0.0885 µM | [12] 3.82 µM
inactive: [1] | [2] | [4] | [5]

O=C1C=CC(=O)N1c1ccc(Cc2ccc(N3C(=O)C=CC3=O)cc2)cc1
inactive: [6] | [15]
active: [14] 11.3 µM

CCCCCCCC/C=C\CCCCCCCC(=O)OCC(O)CO (stereo unspecified)
active: [13] 17 µM | [7] 8.56 µM | [12] 34.8 µM
inactive: [1] | [2] | [3] | [8] | [4] | [5] | [16]

CCC(Cc1c(I)cc(I)c(N)c1I)C(=O)O (stereo unspecified)
inactive: [6] | [1]
active: [2] 66.3 µM

CCCCCCCCCCCCC[N+](C)(C)Cc1ccccc1
inactive: [1] | [2] | [5] | [11]
active: [8] 14.6 µM | [16] 9.07 µM | [13] 21 µM | [9] 13.4 µM | [7] 3.9 µM

Cc1ccc(O)c(-n2nc3ccccc3n2)c1
inactive: [6] | [1] | [2] | [3] | [4] | [5]

O=C1C=CC(=O)N1c1ccccc1
inactive: [1] | [2] | [4]
active: [8] 25.6 µM

CCCCCCCCCc1ccc(OCCO)cc1
inactive: [6] | [2] | [7]
active: [1] 19.7 µM | [3] 4.81 µM | [8] 25.4 µM | [4] 4.94 µM | [5] 4.92 µM

CCCCOC(=O)C(C)O (stereo unspecified)
inactive: [6] | [1] | [2]

CC(C)(C)c1cc(Cc2cc(C(C)(C)C)c(O)c(C(C)(C)C)c2)cc(C(C)(C)C)c1O
inactive: [1] | [2] | [3] | [4] | [5] | [7]

CCCCCCCC/C=C\CCCCCCCC(=O)N(C)CC(=O)O
active: [11] 4.85 µM
inactive: [3] | [13] | [7]

C[C@]12CC[C@H]3C(=CCc4cc(O)ccc43)[C@@H]1CCC2=O
active: [8] 0.555 µM

O=C1c2c(O)ccc(Nc3ccc(CCO)cc3)c2C(=O)c2c([N+](=O)[O-])ccc(O)c21
active: [11] 23.5 µM

N#Cc1ccccc1O
inactive: [7]

Cc1cc(C)c(O)c(C(C)(C)C)c1
active: [17] 16.5 µM

c1ccc(C[P+](c2ccccc2)(c2ccccc2)c2ccccc2)cc1
active: [17] 4.57 µM
